VLA-4 allo ag: allosterically activates the human VLA-4 integrin | Jurkat cells, LDV-FITC binding, flow cytometry | activation, % at 10 µM (by protocol) | 24,000 tested, under 10 active;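 active = fluorescent ligand binding to cells raised by more than 40% of the manganese-induced maximum; inconclusive = compound's own fluorescence above 85% of the ligand control signal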;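 also: 0% = ligand binding without compound and 100% = manganese-stimulated maximal binding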
VLA-4 antagonist: blocks LDV-FITC ligand binding to Mn2+-activated human VLA-4 integrin; P13612; Jurkat cells, LDV-FITC binding with Mn2+, flow cytometry; 100% = Mn2+-driven binding gain fully reversed; inhibition, % at 10 µM (by protocol); hit rate 0.2% among 24,000; AID 529;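 active = inhibition above 50%; inconclusive = compound itself fluorescent, judged against control cell fluorescence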;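 also: 0% = Mn2+ stimulated cells lacking compound and 100% = ligand binding without Mn2+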
FPRL1 binder: ligands of human FPRL1, also counter-screen for FPR ligands; P25090; FPRL1-expressing cells, fluorescent ligand binding inhibition, flow cytometry; inhibition, % (no concentration beside the values); hit rate 0.3% among 24,000;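 also: 0% = buffer alone and 100% = receptor blocker peptide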
Target sequence (P25090 whole entry, looked up): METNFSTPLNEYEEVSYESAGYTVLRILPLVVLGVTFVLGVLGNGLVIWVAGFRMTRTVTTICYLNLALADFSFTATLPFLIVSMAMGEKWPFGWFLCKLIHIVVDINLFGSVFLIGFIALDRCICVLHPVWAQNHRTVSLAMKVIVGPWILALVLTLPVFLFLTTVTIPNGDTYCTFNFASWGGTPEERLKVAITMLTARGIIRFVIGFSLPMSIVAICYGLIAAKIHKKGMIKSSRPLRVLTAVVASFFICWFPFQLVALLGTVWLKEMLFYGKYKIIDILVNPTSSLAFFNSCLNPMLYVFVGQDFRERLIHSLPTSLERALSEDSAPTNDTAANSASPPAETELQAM
LNCaP diff act: promotes differentiation of LNCaP prostate cells; hit rate 0.56% among 24,000; side scatter shift, % at 10 µM; flow cytometry side scatter, 4 d;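 active = side scatter shift above 30%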;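 also: androgen-responsive LNCaP prostate cancer cells in charcoal-stripped serum medium; percent of cells past a gate set so DMSO wells show 10% shift; higher shift means more granular cells and more differentiation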
FPR binder: ligands of human FPR, also counter-screen for FPRL1 ligands. P21462. FPR-expressing cells, fluorescent ligand binding, flow cytometry. inhibition, % (test concentration not listed). hit rate 0.74% among 24,000. AID 440;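 also: 0% = buffer wells and 100% = receptor blocker peptide wells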
Jurkat autofluor: autofluorescence counter-screen for VLA-4 integrin assays; Jurkat cells, compound autofluorescence, flow cytometry; hits give high values; 1 = vehicle-only cell background; fluorescence ratio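 (tested at 10 µM compound in the well)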; hit rate 0.61% among 24,000;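 active = fluorescence ratio above 2.44, which is 1 plus 3 SD of all ratios; inconclusive = signal too bright to measure linearly, ratio around 10 or more; inactive = fluorescence ratio below 2.44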;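 also: green fluorescence of cells measured with 488 nm excitation and 530 nm emission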
* hit, by the source's call; u = inconclusive; x = not tested or not shown. Sampled rows, rich in hits. Any-hit rate of the full collection: about 1.9%. Rule as the data show it, unless noted: active = inhibition above about 30%; inconclusive = no clear call, values can overlap the other calls; inactive = below that.

SMILES | VLA-4 allo ag | VLA-4 antagonist | FPRL1 binder | LNCaP diff act | FPR binder | Jurkat autofluor
COc1ccc(-c2c(C)oc3c(CN4CCN(CCO)CC4)c(O)ccc3c2=O)cc1OC | x | x | 28 | x | 31* | x
Cc1cccc(-c2c3c(=O)n(C)c(=O)n(C)c3cn2-c2ccc(O)cc2)c1 | -8 | 12 | -1 | 8 | -4 | 1.1
COc1ccc(C(=O)N2CCN(C3CCCCC3)CC2)c(OC)c1 | 4 | -20 | 0 | 7 | 2 | 1.1
COc1cccc(C2C(C(=O)c3ccco3)=C(O)C(=O)N2CCCN2CCOCC2)c1OC (centres undefined) | x | x | 0 | x | -6 | x
O=C(CCCn1c(=O)[nH]c2ccccc2c1=O)NC1CCCCCC1 | 2 | -5 | 1 | 4 | 2 | 1
Cc1nc2c(C)cccn2c1/C(O)=C1\C(=O)C(=O)N(CCN2CCOCC2)C1c1cccs1 (centres undefined) | x | x | 22 | x | 25 | x
c1ccc(CC2CCN(c3nc4ccccc4n4nnnc34)CC2)cc1 | 0 | -6 | -11 | 7 | -3 | 1.8
NC1=CC(=O)c2cccc3cccc1c23 | u | u | -29 | 8 | -3 | 3.5*
CC1Cc2ccccc2N1C(=O)C1CCCN(S(=O)(=O)c2cccc3cccnc23)C1 (centres undefined) | u | u | -12 | 8 | -6 | 3.6*
CCCOc1ccc(C2C(C(=O)c3ccco3)=C(O)C(=O)N2CCN2CCOCC2)cc1OC (centres undefined) | x | x | -4 | x | 20 | x
CC(C)OC(=O)c1nnn(-c2nonc2N)c1CN1CCc2ccccc2C1 | u | u | -10 | 6 | 43* | 1.3
FC(F)(F)c1ccc(N2CCOCC2)c(Nc2nc3ccccc3n3cnnc23)c1 | u | u | -3 | 5 | 13 | 2.7*
COc1ccc(CNc2nc3c(c(C(F)(F)F)n2)CCCCC3)cc1 | 3 | -5 | 6 | 6 | 2 | 1.1
CCOC(=O)CCn1nc(-c2ccc(Cl)cc2)cc1N | 4 | -10 | 51* | 11 | 54* | 1
Cc1ccc(C2C3CSCC=C3C(C#N)=C(N)C2(C#N)C#N)cc1 (centres undefined) | u | u | -25 | 2 | -4 | 8.8*
COc1ccc(CCNC(=O)C2CCN(Cc3nc(-c4ccccc4C)oc3C)CC2)cc1OC | -5 | 12 | -2 | 11 | 0 | 1.1
Cc1ccc(C)c(/C(O)=C2/C(=O)C(=O)N(CCN3CCOCC3)C2c2ccc(C)o2)c1 (centres undefined) | x | x | -2 | x | 0 | x
CCOc1ccc(S(=O)(=O)N2CCc3ccccc3C2)cc1 | u | u | -4 | 11 | 3 | 3.2*
O=C(CNC(=O)c1cccs1)NCCN1CCN(c2ccccc2F)CC1 | -2 | -15 | 4 | 8 | 7 | 1
CCCS(=O)(=O)N1CCC(C(=O)NCCCOCC)CC1 | 1 | -20 | -4 | 8 | -10 | 1.1
O=CN1CC(=O)N(c2ccccc2)c2c([nH]c3ccccc23)C1 | 4 | 11 | -1 | 5 | 2 | 1
CCCCC1(Cc2cccc([N+](=O)[O-])c2)C(=O)N(c2ccccc2)N(c2ccccc2)C1=O | -5 | 26 | x | x | x | x
CC1CCN(C2CC(=O)N(c3ccc(Br)cc3Br)C2=O)CC1 (centres undefined) | 3 | -10 | -9 | 2 | -3 | 1.1
O=c1c[n+]([O-])c2ccccc2n1OCc1c(F)cccc1F | u | u | 2 | 13 | -5 | 3.1*
CCOC(=O)c1[nH]c2ccc(Br)cc2c1NC(=O)CCN1CCC(C(=O)OCC)CC1 | -7 | 0 | -1 | 8 | 8 | 0.98
CC(C)Cn1c(=O)c(C2=NS(=O)(=O)c3ccccc3N2)c(O)c2ccccc21 | -53 | 59* | -5 | 3 | 4 | 0.98
COc1ccc(CCN2C(=O)C(O)=C(C(=O)c3ccco3)C2c2cccs2)cc1OC (centres undefined) | x | x | 31* | x | 82* | x
Cc1ccc(C(=O)C2=C(O)C(=O)N(Cc3ccccc3)C2c2cccnc2)o1 (centres undefined) | x | x | -3 | x | 32* | x
